Abeta rescue – restores growth of yeast expressing A-beta42 peptide | Potency, µM (doses to about 46.1 µM), actives largely listed as activators | 410,000 tested, 0.063% active | yeast expressing A-beta42, growth rescue, OD600, 48 h; response scale: 0% DMSO, 100% iron-clioquinol control; also: nearly all actives have a fitted effect of over 55% in size
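Yeast A-beta toxicity model in growth medium with pinned compounds, 48 h at 30 C; growth read as absorbance at 600 nm. Normalized to FeCl3/clioquinol equimolar mix (positive) and DMSO (negative).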
FUS suppressor – suppressors of FUS proteinopathy in yeast; 390,000 tested, 0.24% active; S. cerevisiae FUS-expressing, growth rescue, OD600, 24 h; Potency, µM (doses to about 76.6 µM), usual class: activators; AID 1347120; also: nearly all actives have a fitted effect of over 55% in size
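Read-out: OD at 600 nm after 24hr at 30C, reporting rescue of FUS-induced yeast toxicity. Cells at OD 0.005 in galactose (2%) minimal medium; compounds tested in a dilution series; CP55940 titration from 92uM final as control.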
aSyn rescue – alpha-synuclein toxicity inhibition in yeast | 370,000 tested, 0.14% active | Yeast expressing alpha-synuclein, growth rescue, BacTiter-Glo, 24 h | Potency, µM (series often up to 46.1 µM), actives largely listed as activators; also: nearly all actives have a fitted effect of over 65% in size
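Rescue of yeast growth: cells expressing toxic alpha-synuclein, induced in galactose at OD600 0.02, incubated with compound 24 h at 30 C. ATP luminescence quantified growth; inhibitors of toxicity appear as activators.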
TDP43 rescue – TDP-43 toxicity inhibition in yeast; AID 652104; TDP-43 expressing yeast growth rescue, BacTiter-Glo, 24 h; 410,000 tested, 1.8% active; Potency, µM (top dose mostly 46.1 µM), most hits filed as activators; also: nearly all actives have a fitted effect of over 50% in size
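Yeast cells expressing TDP-43 under galactose induction are exposed to compounds for 24 hr at 30 deg C. BacTiter-Glo luminescence measures growth, so protective compounds score as activators.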
Numbers stand for hits; – = inactive; ? = inconclusive; · = no result shown; ! = a repeat was not active; [ ] = dose if it differs, or a comment. In the library only some 2.1% were active in any assay of this set; here they are far more common. Calls follow the shape of the dose curve; as a rule, active = well fitted curve in the direction sought with a large enough effect; inconclusive = small, poorly fitted or top-dose-only effect, or another doubt; inactive = no such curve, though single readings can be large; an effect the other way counts as inactive or inconclusive.

SMILES	Abeta rescue	FUS suppressor	aSyn rescue	TDP43 rescue
CCC/C=N/Nc1nnc(Cc2ccccc2)c(=O)[nH]1	–	–	–	–
C(=Nc1cnc2ccccc2c1)c1ccnc2ccccc12	·	·	–	·
Cc1ccc(C)c(CN2C(=O)NC3(CCCCCC3)C2=O)c1	?	–	–	22.4µM
Cc1cc(C(Br)(Br)Br)nc2ccccc12	·	·	–	·
CCOC(=O)c1cnc2ccc(OCC)cc2c1N1CCN(c2ccccc2F)CC1	–	?	·	15.8µM
COc1ccc(C(=O)Nc2cccc(-c3nnc(-c4ccco4)o3)c2)cc1	–	–	–	15.8µM
CC(C)C1OC2c3cccc4cccc(c34)C2N1c1ccccc1 (stereo not drawn)	–	–	–	13µM
COc1ccc(C2=NOC(Cn3nc(C(=O)NCc4cccs4)cc3-c3ccccc3)C2)cc1 (stereo not drawn)	–	–	–	?
COc1cccc(Oc2nnnn2-c2ccccc2)c1	–	–	·	13µM
Cc1ccccc1Cn1cc(CN2[C@@H](CC(C)C)COc3cc(Br)ccc3S2(=O)=O)nn1	·	–	·	·
CC(C)(C)OC(=O)N1CCC(c2c(C(=O)NCCN3CCOCC3)cnn2-c2ccc(F)cc2F)CC1	–	–	·	–
COc1ccc(Cn2c(=O)sc3ccccc3c2=O)cc1	–	–	?	11.2µM
COCCCNC(=O)C[C@H]1C[C@@]2(C(=O)OC)C(=C[C@H](C3CCCC3)O[C@@H]2C)N(CCC2=CCCCC2)C1=O	·	–	·	·
O=C(NCCn1cc(SCc2ccc(F)cc2)c2ccccc21)c1cccs1	–	–	·	?
N/C(=N\OC(=O)CCC1CCCCC1)c1cccnc1	–	–	–	12.6µM
CCOc1cc(/C=C/c2ccc3cccc([N+](=O)[O-])c3n2)ccc1OCC(=O)N(C)C	–	–	–	–
CCOC(=O)N1CCN(C(=O)C[C@@H]2C[C@@]3(C(=O)OCC)CCC=C3N(Cc3ccc(Cl)cc3Cl)C2=O)CC1	–	?	–	22.4µM
O=C(Nc1cc(C(F)(F)F)ccc1-n1cncn1)c1ccc(-c2ccccc2)cc1	–	–	–	14µM
Cc1cc(N/N=C/c2ccc(O)c(C)c2O)nc(-c2ccccc2O)n1	–	–	–	10µM
C/C(N)=C(/C#N)C(=O)CSc1nnc(Nc2cccc(C)c2C)s1	–	–	–	–
CC(=O)CC[C@H]1CC[C@]2(CCCN(C(=O)c3ccc4ccccc4n3)C2)O1	·	–	·	·
CC(C)c1ccc(/C=C(\c2nc3ccccc3[nH]2)S(=O)(=O)c2ccccc2)cc1	–	–	–	–
CC1(c2nnnn2Cc2ccccc2)CCCCC(=O)N1Cc1cccs1 (stereo not drawn)	·	–	·	·
COc1ccc(/C=N/NC(=O)c2cc(C)oc2C)cc1OCc1ccccc1	–	–	–	–
COc1ccc(Nc2oc(COc3ccc(Cl)cc3)nc2C#N)cc1	–	–	–	28µM
SMILES	Abeta rescue	FUS suppressor	aSyn rescue	TDP43 rescue
CCNC(=S)NN=C1c2ccccc2-c2ccccc21	–	–	–	12.6µM
CC(C)C[C@H](NC1(C(=O)NCCc2c[nH]c3ccccc23)CCC1)C(=O)NCCCc1ccccc1	·	–	·	·
CCc1c(C)sc2c1CCN(C(=O)Nc1cc(C)ccc1OC)C2c1ccc(F)cc1 (stereo not drawn)	–	–	·	–
Cn1c(SCCOc2ccccc2)nnc1-c1ccc(NC(=O)CCc2ccccc2)cc1	·	·	–	·
O=C(O)C1C2C=CC(C2)C1C(=O)NCc1ccc(Cl)c(Cl)c1 (stereo not drawn)	–	–	–	20µM
Cc1ncsc1CCOC(=O)C12CC3CC(CC(C3)C1)C2	–	–	–	20µM
O=C(Cn1nc2ccccc2n1)N/N=C/c1cc([N+](=O)[O-])ccc1O	–	–	–	–
Cc1ccc(CCNC(=O)CN2N=C(c3ccc(C)cc3)CCC2=O)cc1	–	–	·	?
COCCCNC(=O)/C=C/c1ccc(Cl)cc1Cl	–	–	–	14.1µM
Cc1cccc(Oc2ccc(S(=O)(=O)N3CCCCC3)cc2NC(=O)C2=COCCO2)c1	–	28.2µM	–	–
CCOc1ccc2nc(SCC(=O)NCc3ccco3)sc2c1	–	–	–	14.1µM
c1ccc2oc(-c3csc(NCC4CCCO4)n3)cc2c1 (stereo not drawn)	–	–	–	11µM
Cc1nc2ccc(NC(=O)c3ccc(F)cc3Cl)cc2c(=O)[nH]1	·	–	·	·
Cc1nc2ccccc2nc1Nc1cccc(Cl)c1	?	–	–	13µM
CN1C[C@@H]2[C@@H]3C(=O)N(Cc4ccccc4)C(=O)[C@@H]3[C@](Cc3ccccc3)(C1=O)N2C(=O)c1ccc(Cl)c(Cl)c1	–	14µM	–	–
COc1ccccc1COC(=O)c1cccc(S(=O)(=O)N(C)Cc2ccccc2)c1	·	–	·	·
Cc1c(C)n(CCC#N)c2ccc(Cl)cc12	–	·	–	13µM
C=C1C(=O)[C@]23C[C@H]1CCC2[C@@]1(C)C(C[C@@H]3O)[C@](C)(C(=O)OC)CC[C@@H]1O (stereo partly drawn)	–	–	–	3.2µM
CC(=O)c1cccc(NC(=O)N2CCCc3ccccc32)c1	–	–	–	?
Cc1ccc(CS(=O)(=O)c2ncc(Cl)c(C(=O)Nc3nc4ccc(C)cc4s3)n2)cc1	–	–	·	?
COc1cccc(C2=CC(c3ccccc3F)n3ncc(C(=O)Nc4ccc(F)cc4)c3N2)c1 (stereo not drawn)	–	–	·	22µM
CSc1ccc(CNC(=O)C2CCCN(S(=O)(=O)N(C)c3ccc(F)cc3)C2)cc1 (stereo not drawn)	–	–	·	–
O=C(c1ccc2c(c1)OCCO2)C1CCN(C(=O)c2ccc(F)c(F)c2)CC1	–	–	–	11.2µM
CN(Cc1ccccc1)c1ccc2cc(S(=O)(=O)N3CCCCC3)ccc2n1	–	–	·	–
Cc1ccc(-n2ncc(C(=O)NCc3ccc4c(c3)OCO4)c2C2CCN(C(=O)OC(C)(C)C)CC2)cc1C	–	25µM	·	–
SMILES	Abeta rescue	FUS suppressor	aSyn rescue	TDP43 rescue
c1ccc(CSc2nnc(-c3cccs3)n2Cc2ccco2)cc1	–	–	–	17.8µM
Cc1ccc2[nH]c(C(=O)N3CCCC(Nc4ccc(F)cc4)C3)cc2c1 (stereo not drawn)	–	?	–	22.4µM
O=C(Nc1ccc2c(c1)OCO2)NC1CCCCN(Cc2cccc(Cl)c2)C1=O (stereo not drawn)	·	–	·	·
N#Cc1ccc(NC(=S)NC(=O)C2CC2)cc1	–	–	?	12.6µM
CCC[N+](C)(C)c1ccc(/C=C/c2ccnc3ccccc23)cc1	·	·	–	·
Cc1ccc(C2=NN(CC(=O)NCCCN(CC(C)C)CC(C)C)C(=O)CC2)cc1	–	–	·	–
COc1ccccc1N1CCN(C(=O)c2cccs2)CC1	–	–	–	–
C[C@@H]1[C@@H](O)C[C@@]2(C[C@H](O)c3cc(F)ccc3O2)O[C@H]1c1ccccc1Cl	·	–	·	·
CCOC(=O)c1ccc(NC(=O)CC2C(=O)N(c3ccc(F)cc3)C(=O)N2Cc2ccc3c(c2)OCO3)cc1 (stereo not drawn)	–	40µM	·	–
CC(C)c1nc(N(C)S(C)(=O)=O)nc(-c2ccc(F)cc2)c1/C=C/[C@H](O)C[C@@H](O)CC(=O)O	·	–	·	·
COc1ccc(NC(=O)C2CCCN2S(=O)(=O)c2cccc3cccnc23)c(OC)c1 (stereo not drawn)	–	–	–	2.5µM
COc1ccc(OC)c(CNC(=O)c2c(C)oc3ncn(CC(C)C)c(=O)c23)c1	–	–	·	?
